Data from PubChem BioAssay (NCI).
Where “and” joins values, the source holds several entries; their conditions need not be identical. Equal entries are not always repeated. Compounds without any hit were thinned out: in the full panel of roughly 83,000, 20% have a hit.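 The endpoint reported here, percent growth, reads 100 for growth as untreated, 0 for no net growth and -100 for all cells dead.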 Calls of active or inactive are those of the source. How the source made its calls: active means growth percent below 10; inactive means the rest.

Columns and labels:
Assay in all cases: NCI-60 one-dose screen, 48 h (100 = growth as untreated, 0 = no growth, -100 = all killed)
Conditions in all cases: 10 µM unless noted
DU-145 prostate = tested on: DU-145 prostate
K-562 leukemia = tested on: K-562 leukemia
MALME-3M melanoma = tested on: MALME-3M melanoma
MDA-MB-231 breast = tested on: MDA-MB-231 breast
RXF 393 renal = tested on: RXF 393 renal
SF-268 CNS = tested on: SF-268 CNS
SF-295 CNS = tested on: SF-295 CNS
SF-539 CNS = tested on: SF-539 CNS
UACC-257 melanoma = tested on: UACC-257 melanoma
M14 melanoma = tested on: M14 melanoma

Measured: growth

CC1CCC2(C(=O)O)CCC3(C)C(=CCC4C5(C)CCC(O)C(C)(C)C5CCC43C)C2C1C (centres undefined)
inactive: DU-145 prostate 44% and 75.8% | K-562 leukemia 14.4% and 62.6% | MALME-3M melanoma 81.4% and 88.9% | MDA-MB-231 breast 28.1% and 71.6% | RXF 393 renal 40.9% and 79.5% | SF-268 CNS 28.9% and 75.7% | SF-295 CNS 28% and 89.7% | SF-539 CNS 43.1% and 79% | UACC-257 melanoma 39.8% and 90.1% | M14 melanoma 41.1%

Cc1cc(-c2cc(C)c(O)c(C)c2)cc(C)c1O
inactive: DU-145 prostate 104% | K-562 leukemia 31.9% | MALME-3M melanoma 75% | MDA-MB-231 breast 75.6% | RXF 393 renal 63.5% | SF-268 CNS 92.9% | SF-295 CNS 86.1% | SF-539 CNS 84.9% | UACC-257 melanoma 92% | M14 melanoma 71.6%

COc1ccc2cc1Oc1ccc(cc1)C[C@H]1c3cc(c(OC)cc3CCN1C)Oc1c(OC)c(OC)cc3c1[C@H](C2)N(C)CC3
inactive: DU-145 prostate 53.1% | MALME-3M melanoma 16.3% | RXF 393 renal 47.2% | SF-268 CNS 78.2% | SF-295 CNS 71.8% | UACC-257 melanoma 46.2%
active: K-562 leukemia -75.4% | MDA-MB-231 breast 8.45% | SF-539 CNS -74.4% | M14 melanoma -78.8%

CCCCOC(=O)/C=C\C(=O)NC(N)=O
inactive: DU-145 prostate 91.1% | K-562 leukemia 82.3% | MALME-3M melanoma 92.3% | MDA-MB-231 breast 75.5% | SF-268 CNS 96.6% | SF-295 CNS 103% | SF-539 CNS 95.7% | UACC-257 melanoma 77.8% | M14 melanoma 92.1%
active: RXF 393 renal -13.6%

CC1CCC(C(C)C)C(NNC(N)=O)C1 (centres undefined)
inactive: DU-145 prostate 106% | K-562 leukemia 101% | MALME-3M melanoma 110% | MDA-MB-231 breast 97.5% | RXF 393 renal 101% | SF-268 CNS 106% | SF-295 CNS 103% | SF-539 CNS 110% | UACC-257 melanoma 87.3% | M14 melanoma 106%

O=C1c2c(O)ccc(O)c2C(=O)c2c(NCCNCCO)ccc(NCCNCCO)c21
active: DU-145 prostate -36.8% and -51.3% | K-562 leukemia -5.45% and -77.6% | MALME-3M melanoma -64.6% and -88.2% | MDA-MB-231 breast -84.3% and -77.3% | RXF 393 renal -86.4% and -68.9% | SF-268 CNS -73% and -80% | SF-295 CNS -37.8% and -39.6% | SF-539 CNS -38.4% and -84% | UACC-257 melanoma -4.02% and -47.7% | M14 melanoma -79.7% and -97.7%

COc1ccc(N/C=C/C2=[N+](C)c3ccccc3C2(C)C)c(OC)c1
inactive: DU-145 prostate 102% | K-562 leukemia 103% | MALME-3M melanoma 85.5% | MDA-MB-231 breast 85.2% | RXF 393 renal 97.4% | SF-268 CNS 95.6% | SF-295 CNS 86.2% | SF-539 CNS 102% | UACC-257 melanoma 99.5% | M14 melanoma 86.4%

CN(C)c1ccc(/C=C\C(=O)c2ccccc2)cc1
inactive: DU-145 prostate 86.8% and 89.2% and 79.1% | K-562 leukemia 15.3% and 26.7% and 42.6% | MALME-3M melanoma 87.5% and 84.4% and 83% | MDA-MB-231 breast 104% and 84.4% and 105% | RXF 393 renal 92.4% and 102% | SF-268 CNS 92.4% and 90% and 85.2% | SF-295 CNS 66.3% and 91.5% and 98% | SF-539 CNS 88% and 95.7% and 94.4% | UACC-257 melanoma 83.8% and 92.7% and 98.1% | M14 melanoma 89.7% and 79.2% and 72.5%

Cc1cc2ccccc2cn1
inactive: DU-145 prostate 114% and 122% | K-562 leukemia 118% and 102% | MALME-3M melanoma 101% and 100% | MDA-MB-231 breast 97.9% and 107% | RXF 393 renal 104% | SF-268 CNS 101% and 134% | SF-295 CNS 100% and 90.3% | SF-539 CNS 102% and 98.7% | UACC-257 melanoma 97.3% | M14 melanoma 107% and 111%

CCc1cc(C)cc(O)c1
inactive: DU-145 prostate 122% | K-562 leukemia 100% | MALME-3M melanoma 112% | MDA-MB-231 breast 112% | RXF 393 renal 94.4% | SF-268 CNS 124% | SF-295 CNS 116% | SF-539 CNS 128% | UACC-257 melanoma 96.1% | M14 melanoma 103%

O=c1[nH]cnc2c1ncn2C1OC(CO)C(O)C1O (centres undefined)
inactive: DU-145 prostate 126% and 133% and 112% | K-562 leukemia 105% and 108% and 113% | MALME-3M melanoma 131% and 124% and 110% | MDA-MB-231 breast 110% and 105% and 108% | RXF 393 renal 129% and 118% | SF-268 CNS 114% and 112% and 94.2% | SF-295 CNS 124% and 111% and 88.8% | SF-539 CNS 113% and 96.1% | UACC-257 melanoma 104% and 119% | M14 melanoma 100% and 107% and 98.2%

CN(C)CC1CCCCCC(CN(C)C)C1=O (centres undefined)
active: K-562 leukemia 0.401% | MALME-3M melanoma -29.8% | RXF 393 renal -5.99%
inactive: DU-145 prostate 16.3% | MDA-MB-231 breast 86.2% | SF-268 CNS 97% | SF-295 CNS 76.8% | SF-539 CNS 113% | UACC-257 melanoma 53.1% | M14 melanoma 77.4%

c1ccc(-c2nc3ccccc3s2)cc1
inactive: DU-145 prostate 113% | K-562 leukemia 102% | MALME-3M melanoma 97.5% | MDA-MB-231 breast 68.5% | RXF 393 renal 106% | SF-268 CNS 95% | SF-295 CNS 97.9% | SF-539 CNS 96% | UACC-257 melanoma 98.5% | M14 melanoma 97.3%

O=[N+]([O-])c1cccc(SSc2cccc([N+](=O)[O-])c2)c1
inactive: DU-145 prostate 112% | K-562 leukemia 94.3% | MALME-3M melanoma 97.2% | MDA-MB-231 breast 95.4% | RXF 393 renal 123% | SF-268 CNS 106% | SF-295 CNS 108% | SF-539 CNS 102% | UACC-257 melanoma 110% | M14 melanoma 94.2%

COc1ccc(C(=O)CC(c2ccccc2)C(C#N)c2ccccc2)cc1 (centres undefined)
inactive: DU-145 prostate 92.2% | K-562 leukemia 80.7% | MALME-3M melanoma 97.2% | MDA-MB-231 breast 81% | RXF 393 renal 99.5% | SF-268 CNS 86.3% | SF-295 CNS 96.3% | SF-539 CNS 97.7% | UACC-257 melanoma 87.7% | M14 melanoma 88%

CC(=O)OCC1OC(OC(C)=O)C(OC(C)=O)C(OC(C)=O)C1OC(C)=O (centres undefined)
inactive: DU-145 prostate 107% and 102% | K-562 leukemia 111% and 95.9% | MALME-3M melanoma 99.8% | MDA-MB-231 breast 124% and 109% | RXF 393 renal 102% and 106% | SF-268 CNS 108% and 99% | SF-295 CNS 98.2% | SF-539 CNS 99.6% and 103% | UACC-257 melanoma 95.4% and 101% | M14 melanoma 99.6% and 103%

CC[C@H](CC[C@@H](C)[C@H]1CC[C@H]2[C@@H]3CC=C4C[C@@H](O)CC[C@]4(C)[C@H]3CC[C@]12C)C(C)C
inactive: DU-145 prostate 114% and 103% | K-562 leukemia 106% | MALME-3M melanoma 106% and 104% | MDA-MB-231 breast 115% and 97.9% | RXF 393 renal 104% | SF-268 CNS 101% and 97.6% | SF-295 CNS 98.3% and 101% | SF-539 CNS 92.2% and 99.1% | UACC-257 melanoma 97.5% | M14 melanoma 103% and 106%

c1ccc2c(c1)OC1OC2Oc2ccccc21
inactive: DU-145 prostate 113% | K-562 leukemia 96.1% | MALME-3M melanoma 113% | MDA-MB-231 breast 114% | RXF 393 renal 97.1% | SF-268 CNS 99.3% | SF-295 CNS 115% | SF-539 CNS 106% | UACC-257 melanoma 101%

O=C1C=C(Nc2ccccc2)c2ccccc2C1=O
inactive: DU-145 prostate 21.2% and 97.3% | K-562 leukemia 54.7% and 98.7% | MALME-3M melanoma 70.1% and 71% | MDA-MB-231 breast 69.1% and 59.7% | RXF 393 renal 96.7% | SF-268 CNS 80.3% and 92.8% | SF-295 CNS 61.1% and 105% | SF-539 CNS 44.4% and 105% | UACC-257 melanoma 88.7% and 97.9% | M14 melanoma 47% and 107%
